Experimental data: publication PMC11066047

Assays:
[1] = biological target: 26S proteasome regulatory subunit 8 homolog (UniProt Q01939); assay: cross-link between two proteins; cross-linking mass spectrometry
[2] = biological target: 26S proteasome regulatory subunit RPN8 (UniProt Q08723); assay: as above
[3] = biological target: 26S proteasome subunit RPT4 (UniProt P53549); assay: as above
[4] = biological target: 26S proteasome regulatory subunit 4 homolog (UniProt P40327); assay: as above
[5] = biological target: 26S proteasome regulatory subunit RPN3 (UniProt P40016); assay: as above
26S proteasome regulatory subunit RPN3, sequence (P40016 whole entry): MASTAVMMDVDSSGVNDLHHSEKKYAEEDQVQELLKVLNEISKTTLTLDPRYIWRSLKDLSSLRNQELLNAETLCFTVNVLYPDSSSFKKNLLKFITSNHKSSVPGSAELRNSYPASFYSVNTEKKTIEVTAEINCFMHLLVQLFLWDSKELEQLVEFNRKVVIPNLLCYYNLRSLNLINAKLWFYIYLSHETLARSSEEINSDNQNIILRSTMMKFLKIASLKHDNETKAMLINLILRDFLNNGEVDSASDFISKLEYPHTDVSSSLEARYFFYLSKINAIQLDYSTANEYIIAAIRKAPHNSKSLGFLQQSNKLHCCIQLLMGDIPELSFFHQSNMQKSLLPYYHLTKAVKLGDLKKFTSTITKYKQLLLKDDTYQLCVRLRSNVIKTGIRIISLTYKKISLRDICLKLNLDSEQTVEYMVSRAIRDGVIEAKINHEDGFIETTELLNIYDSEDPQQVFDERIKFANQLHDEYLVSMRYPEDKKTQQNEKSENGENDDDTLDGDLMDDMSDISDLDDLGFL

[6] = biological target: Ribosome-associated molecular chaperone SSB1 (UniProt P11484); assay: cross-link between two proteins; affinity purification or IP with mass spectrometry; cross-linking mass spectrometry
Ribosome-associated molecular chaperone SSB1, sequence (P11484 whole entry): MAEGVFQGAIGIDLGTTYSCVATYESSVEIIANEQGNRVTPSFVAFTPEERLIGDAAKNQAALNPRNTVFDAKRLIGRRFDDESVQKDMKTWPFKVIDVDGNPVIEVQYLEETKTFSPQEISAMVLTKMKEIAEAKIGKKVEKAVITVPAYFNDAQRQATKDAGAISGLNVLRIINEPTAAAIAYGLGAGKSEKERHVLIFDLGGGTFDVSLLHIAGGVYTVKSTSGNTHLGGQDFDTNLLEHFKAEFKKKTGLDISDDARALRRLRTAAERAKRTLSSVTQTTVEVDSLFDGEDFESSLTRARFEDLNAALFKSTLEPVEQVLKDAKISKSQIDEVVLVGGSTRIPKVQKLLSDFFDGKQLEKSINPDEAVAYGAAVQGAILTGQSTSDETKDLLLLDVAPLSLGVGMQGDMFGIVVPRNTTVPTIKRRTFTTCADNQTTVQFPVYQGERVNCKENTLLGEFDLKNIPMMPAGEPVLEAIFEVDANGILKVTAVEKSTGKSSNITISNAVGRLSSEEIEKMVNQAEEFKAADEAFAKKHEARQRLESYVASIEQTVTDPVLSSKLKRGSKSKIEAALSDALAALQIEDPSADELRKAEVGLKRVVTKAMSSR

[7] = biological target: Large ribosomal subunit protein eL22A (UniProt P05749); assay: cross-link between two proteins; cross-linking mass spectrometry
[8] = biological target: Large ribosomal subunit protein uL3 (UniProt P14126); assay: as above
[9] = biological target: 2-isopropylmalate synthase 2, mitochondrial (UniProt Q12166); assay: as above
2-isopropylmalate synthase 2, mitochondrial, sequence (Q12166 whole entry): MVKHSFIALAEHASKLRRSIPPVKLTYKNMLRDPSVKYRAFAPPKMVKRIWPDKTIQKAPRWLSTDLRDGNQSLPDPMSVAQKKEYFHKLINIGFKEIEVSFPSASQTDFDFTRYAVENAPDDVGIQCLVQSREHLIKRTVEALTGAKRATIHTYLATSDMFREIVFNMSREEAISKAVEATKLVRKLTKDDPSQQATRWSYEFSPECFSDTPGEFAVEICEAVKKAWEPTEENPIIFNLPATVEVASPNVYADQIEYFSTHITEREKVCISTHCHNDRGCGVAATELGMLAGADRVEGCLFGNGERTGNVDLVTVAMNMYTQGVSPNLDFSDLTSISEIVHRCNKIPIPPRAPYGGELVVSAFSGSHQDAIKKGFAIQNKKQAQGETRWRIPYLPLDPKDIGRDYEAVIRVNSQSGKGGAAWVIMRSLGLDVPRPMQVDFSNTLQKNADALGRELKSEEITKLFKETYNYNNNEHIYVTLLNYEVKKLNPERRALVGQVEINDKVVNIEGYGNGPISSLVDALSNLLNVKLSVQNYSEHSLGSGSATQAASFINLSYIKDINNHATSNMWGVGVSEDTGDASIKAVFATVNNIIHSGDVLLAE

[10] = biological target: ATP synthase subunit 4, mitochondrial (UniProt P05626); assay: as above
[11] = biological target: ATP synthase subunit gamma, mitochondrial (UniProt P38077); assay: as above
[12] = biological target: 26S proteasome regulatory subunit RPN7 (UniProt Q06103); assay: as above
Elongation factor 3A = Elongation factor 3A (UniProt P16521); assay: cross-link between two proteins; affinity purification or IP with mass spectrometry; cross-linking mass spectrometry
[13] = biological target: Heat shock protein homolog SSE1 (UniProt P32589); assay: cross-link between two proteins
[14] = biological target: Heat shock protein homolog SSE2 (UniProt P32590); assay: cross-link between two proteins; affinity purification or IP with mass spectrometry; cross-linking mass spectrometry
[15] = biological target: Large ribosomal subunit protein eL21A (UniProt Q02753); assay: as above
[16] = biological target: Large ribosomal subunit protein eL8B (UniProt P29453); assay: as above
[17] = biological target: Large ribosomal subunit protein uL24B (UniProt P53221); assay: as above
[18] = biological target: Signal transduction protein MDG1 (UniProt P53885); assay: as above
[19] = biological target: Small ribosomal subunit protein eS1B (UniProt P23248); assay: as above
[20] = biological target: Small ribosomal subunit protein uS10 (UniProt P38701); assay: as above
[21] = biological target: Small ribosomal subunit protein uS11B (UniProt P39516); assay: as above
[22] = biological target: ATP synthase subunit 5, mitochondrial (UniProt P09457); assay: cross-link between two proteins; cross-linking mass spectrometry
[23] = biological target: ATP synthase subunit H, mitochondrial (UniProt Q12349); assay: as above
[24] = biological target: ATP synthase subunit d, mitochondrial (UniProt P30902); assay: as above
[25] = biological target: ATP-dependent molecular chaperone HSC82 (UniProt P15108); assay: cross-link between two proteins; affinity purification or IP with mass spectrometry; cross-linking mass spectrometry
Heat shock protein STI1 = Heat shock protein STI1 (UniProt P15705); assay: as above
[26] = biological target: ATP synthase subunit f, mitochondrial (UniProt Q06405); assay: cross-link between two proteins; cross-linking mass spectrometry
[27] = biological target: ATP-dependent RNA helicase HAS1 (UniProt Q03532); assay: as above
ATP-dependent RNA helicase HAS1, sequence (Q03532 whole entry): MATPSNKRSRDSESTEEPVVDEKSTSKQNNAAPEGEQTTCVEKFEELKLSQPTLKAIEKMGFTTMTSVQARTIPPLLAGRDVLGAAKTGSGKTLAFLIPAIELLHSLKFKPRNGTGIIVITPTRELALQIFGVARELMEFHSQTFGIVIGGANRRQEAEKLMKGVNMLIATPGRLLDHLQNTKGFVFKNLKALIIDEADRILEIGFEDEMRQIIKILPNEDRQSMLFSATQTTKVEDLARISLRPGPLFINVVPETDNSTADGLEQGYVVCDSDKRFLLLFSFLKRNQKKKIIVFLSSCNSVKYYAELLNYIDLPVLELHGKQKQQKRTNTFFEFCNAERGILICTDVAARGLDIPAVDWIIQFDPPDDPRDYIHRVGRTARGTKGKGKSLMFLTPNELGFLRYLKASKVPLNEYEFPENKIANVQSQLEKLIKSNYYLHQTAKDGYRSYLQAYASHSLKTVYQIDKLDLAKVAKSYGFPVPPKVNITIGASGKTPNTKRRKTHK

[28] = biological target: ATP-dependent RNA helicase DBP10 (UniProt Q12389); assay: as above
[29] = biological target: Protein transport protein SSS1 (UniProt P35179); assay: cross-link between two proteins; affinity purification or IP with mass spectrometry; cross-linking mass spectrometry
[30] = biological target: 26S proteasome regulatory subunit 7 homolog (UniProt P33299); assay: cross-link between two proteins; cross-linking mass spectrometry
[31] = biological target: 26S proteasome regulatory subunit RPN9 (UniProt Q04062); assay: as above
[32] = biological target: ATP synthase subunit K, mitochondrial (UniProt P81451); assay: as above
[33] = biological target: 26S proteasome regulatory subunit RPN2 (UniProt P32565); assay: as above
[34] = biological target: Large ribosomal subunit protein eL13B (UniProt P40212); assay: as above
[35] = biological target: Casein kinase II subunit beta (UniProt P43639); assay: as above
[36] = biological target: Casein kinase II subunit beta' (UniProt P38930); assay: as above
[37] = biological target: Cytochrome b-c1 complex subunit 10, mitochondrial (UniProt P37299); assay: as above
[38] = biological target: Cytochrome b-c1 complex subunit 2, mitochondrial (UniProt P07257); assay: as above
[39] = biological target: Cytochrome c oxidase subunit 12, mitochondrial (UniProt Q01519); assay: as above
[40] = biological target: Cytochrome c oxidase subunit 5A, mitochondrial (UniProt P00424); assay: as above
[41] = biological target: Cytochrome c oxidase subunit 6, mitochondrial (UniProt P00427); assay: as above
[42] = biological target: DNA-directed RNA polymerase II subunit RPB11 (UniProt P38902); assay: as above
[43] = biological target: DNA-directed RNA polymerases I, II, and III subunit RPABC5 (UniProt P22139); assay: as above
DNA-directed RNA polymerases I, II, and III subunit RPABC5, sequence (P22139 whole entry): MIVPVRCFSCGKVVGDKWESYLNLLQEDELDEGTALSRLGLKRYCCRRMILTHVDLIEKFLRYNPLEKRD

FK506-binding protein 4 = FK506-binding protein 4 (UniProt Q06205); assay: as above
[44] = biological target: H/ACA ribonucleoprotein complex subunit NOP10 (UniProt Q6Q547); assay: cross-link between two proteins

26S proteasome regulatory subunit 4 homolog, sequence (P40327 whole entry): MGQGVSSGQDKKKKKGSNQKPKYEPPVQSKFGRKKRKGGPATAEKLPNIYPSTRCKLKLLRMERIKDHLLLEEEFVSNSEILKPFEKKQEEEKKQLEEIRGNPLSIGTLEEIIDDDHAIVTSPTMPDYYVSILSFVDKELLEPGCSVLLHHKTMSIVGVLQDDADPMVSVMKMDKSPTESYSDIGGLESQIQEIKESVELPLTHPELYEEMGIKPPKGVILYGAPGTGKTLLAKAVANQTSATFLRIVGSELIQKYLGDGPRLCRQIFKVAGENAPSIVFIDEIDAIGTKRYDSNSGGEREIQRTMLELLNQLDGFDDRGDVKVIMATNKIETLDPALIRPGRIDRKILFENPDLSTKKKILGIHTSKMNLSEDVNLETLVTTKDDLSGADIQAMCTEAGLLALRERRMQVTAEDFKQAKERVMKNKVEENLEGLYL
26S proteasome regulatory subunit 8 homolog, sequence (Q01939 whole entry): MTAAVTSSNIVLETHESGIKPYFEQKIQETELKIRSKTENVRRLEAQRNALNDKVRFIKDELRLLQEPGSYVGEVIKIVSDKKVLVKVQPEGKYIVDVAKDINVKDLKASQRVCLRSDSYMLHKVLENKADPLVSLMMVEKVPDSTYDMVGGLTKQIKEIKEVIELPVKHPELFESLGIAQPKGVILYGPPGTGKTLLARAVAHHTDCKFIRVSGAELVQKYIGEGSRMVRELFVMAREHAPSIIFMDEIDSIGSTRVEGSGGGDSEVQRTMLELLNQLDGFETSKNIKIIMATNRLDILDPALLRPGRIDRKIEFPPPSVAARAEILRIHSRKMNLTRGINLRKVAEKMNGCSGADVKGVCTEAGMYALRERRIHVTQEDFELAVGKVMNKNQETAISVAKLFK
Ribosome-associated molecular chaperone SSB1, P11484, sequence (P11484 whole entry): as the sequence (P11484 whole entry) above
26S proteasome regulatory subunit RPN8, sequence (Q08723 whole entry): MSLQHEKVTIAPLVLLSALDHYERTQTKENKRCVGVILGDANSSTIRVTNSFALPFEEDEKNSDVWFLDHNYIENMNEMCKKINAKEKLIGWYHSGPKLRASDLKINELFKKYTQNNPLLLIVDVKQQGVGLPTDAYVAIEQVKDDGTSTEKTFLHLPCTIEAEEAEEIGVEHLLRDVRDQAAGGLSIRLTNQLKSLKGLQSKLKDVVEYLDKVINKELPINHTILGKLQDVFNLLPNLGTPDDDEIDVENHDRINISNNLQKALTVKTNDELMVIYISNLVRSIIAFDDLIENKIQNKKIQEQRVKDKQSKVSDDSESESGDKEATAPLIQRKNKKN
Nucleolar protein 16, P40007, sequence (P40007 whole entry): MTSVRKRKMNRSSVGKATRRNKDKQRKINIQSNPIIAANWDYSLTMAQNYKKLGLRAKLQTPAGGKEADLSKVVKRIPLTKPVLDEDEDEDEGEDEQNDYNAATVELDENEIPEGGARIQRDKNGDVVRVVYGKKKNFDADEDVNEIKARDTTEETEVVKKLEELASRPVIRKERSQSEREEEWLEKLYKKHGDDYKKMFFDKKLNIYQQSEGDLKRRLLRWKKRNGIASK
26S proteasome subunit RPT4, sequence (P53549 whole entry): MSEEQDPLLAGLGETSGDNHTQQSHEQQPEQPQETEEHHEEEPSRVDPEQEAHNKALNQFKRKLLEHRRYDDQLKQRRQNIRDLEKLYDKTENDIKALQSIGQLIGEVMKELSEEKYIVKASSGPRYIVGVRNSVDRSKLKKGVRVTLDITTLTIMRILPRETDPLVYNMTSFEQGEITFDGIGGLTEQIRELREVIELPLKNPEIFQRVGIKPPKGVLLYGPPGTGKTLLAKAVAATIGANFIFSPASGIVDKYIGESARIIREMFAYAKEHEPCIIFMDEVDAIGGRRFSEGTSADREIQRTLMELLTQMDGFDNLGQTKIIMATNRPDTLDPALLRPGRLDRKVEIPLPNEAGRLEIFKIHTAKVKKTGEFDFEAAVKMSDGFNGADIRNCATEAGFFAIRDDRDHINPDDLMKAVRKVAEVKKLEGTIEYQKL
ATP-dependent molecular chaperone HSC82, P15108, sequence (P15108 whole entry): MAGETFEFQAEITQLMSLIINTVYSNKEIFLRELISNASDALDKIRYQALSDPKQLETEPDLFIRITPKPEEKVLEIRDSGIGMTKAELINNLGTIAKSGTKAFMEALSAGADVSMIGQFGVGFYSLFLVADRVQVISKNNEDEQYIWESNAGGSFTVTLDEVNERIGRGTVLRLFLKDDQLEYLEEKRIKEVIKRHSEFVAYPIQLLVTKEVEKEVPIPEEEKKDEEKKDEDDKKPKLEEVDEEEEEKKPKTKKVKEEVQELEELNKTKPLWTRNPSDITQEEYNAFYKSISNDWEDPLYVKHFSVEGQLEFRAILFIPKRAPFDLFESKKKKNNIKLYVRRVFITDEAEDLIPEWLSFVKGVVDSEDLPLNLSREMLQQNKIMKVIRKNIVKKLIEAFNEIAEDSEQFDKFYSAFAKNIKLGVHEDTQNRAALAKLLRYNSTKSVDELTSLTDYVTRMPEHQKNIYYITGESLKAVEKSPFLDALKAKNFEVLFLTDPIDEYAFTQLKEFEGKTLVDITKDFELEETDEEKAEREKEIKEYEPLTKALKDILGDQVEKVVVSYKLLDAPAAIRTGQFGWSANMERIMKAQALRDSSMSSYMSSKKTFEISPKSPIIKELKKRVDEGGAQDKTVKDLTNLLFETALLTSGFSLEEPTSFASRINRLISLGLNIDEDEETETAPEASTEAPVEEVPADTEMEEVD

Substance: Ubiquitin C-terminal hydrolase RPN11, P43588
- listed as a hit [1]: yes
- listed as a hit [2]: yes
- listed as a hit [3]: yes

Substance: 26S proteasome regulatory subunit RPN2, P32565
- listed as a hit [4]: yes
- listed as a hit [1]: yes
- listed as a hit [5]: yes

Substance: Enolase 1, P00924
- listed as a hit [6]: yes

Substance: 26S proteasome regulatory subunit 4 homolog, P40327
- listed as a hit [1]: yes

Substance: Large ribosomal subunit protein eL24A, P04449
- listed as a hit [7]: yes
- listed as a hit [8]: yes
- listed as a hit [6]: yes

Substance: 2-isopropylmalate synthase, P06208
- listed as a hit [9]: yes

Substance: ATP synthase subunit beta, mitochondrial, P00830
- listed as a hit [10]: yes

Substance: 26S proteasome regulatory subunit 6B homolog, P33298
- listed as a hit [5]: yes
- listed as a hit [3]: yes

Substance: ATP synthase subunit epsilon, mitochondrial, P21306
- listed as a hit [11]: yes

Substance: Heat shock protein SSA2, P10592
- listed as a hit [6]: yes

Substance: 26S proteasome complex subunit SEM1, O94742
- listed as a hit [12]: yes

Substance: 26S proteasome regulatory subunit RPN10, P38886
- listed as a hit [2]: yes

Substance: Heat shock protein STI1, P15705
- listed as a hit [5]: yes

Substance: Ribosome-associated molecular chaperone SSB1, P11484
- listed as a hit (Elongation factor 3A): yes
- listed as a hit [13]: yes
- listed as a hit [14]: yes
- listed as a hit [15]: yes
- listed as a hit [16]: yes
- listed as a hit [17]: yes
- listed as a hit [18]: yes
- listed as a hit [19]: yes
- listed as a hit [20]: yes
- listed as a hit [21]: yes

Substance: ATP synthase subunit 4, mitochondrial, P05626
- listed as a hit [22]: yes
- listed as a hit [23]: yes
- listed as a hit [24]: yes

Substance: 26S proteasome regulatory subunit 7 homolog, P33299
- listed as a hit [4]: yes

Substance: ATP-dependent molecular chaperone HSP82, P02829
- listed as a hit [25]: yes

Substance: 26S proteasome regulatory subunit RPN12, P32496
- listed as a hit [5]: yes

Substance: Polyadenylate-binding protein, cytoplasmic and nuclear, P04147
- listed as a hit [6]: yes

Substance: ATP-dependent molecular chaperone HSC82, P15108
- listed as a hit (Heat shock protein STI1): yes

Substance: Large ribosomal subunit protein uL29B, P0CX85
- listed as a hit [6]: yes

Substance: ATP synthase subunit d, mitochondrial, P30902
- listed as a hit [26]: yes

Substance: Proteasome-interacting protein CIC1, P38779
- listed as a hit [27]: yes

Substance: Ribosome biogenesis protein NSA2, P40078
- listed as a hit [28]: yes

Substance: Protein transport protein SEC61, P32915
- listed as a hit [29]: yes

Substance: 26S proteasome regulatory subunit 6A, P33297
- listed as a hit [4]: yes
- listed as a hit [30]: yes
- listed as a hit [31]: yes

Substance: ATP synthase subunit e, mitochondrial, P81449
- listed as a hit [32]: yes

Substance: 26S proteasome regulatory subunit RPN13, O13563
- listed as a hit [33]: yes

Substance: Nucleolar protein 16, P40007
- listed as a hit [27]: yes
- listed as a hit [34]: yes

Substance: Casein kinase II subunit alpha, P15790
- listed as a hit [35]: yes

Substance: Casein kinase II subunit alpha', P19454
- listed as a hit [36]: yes

Substance: Cytochrome b-c1 complex subunit 2, mitochondrial, P07257
- listed as a hit [37]: yes

Substance: Cytochrome b-c1 complex subunit 1, mitochondrial, P07256
- listed as a hit [38]: yes

Substance: Respiratory supercomplex factor 2, mitochondrial, P53721
- listed as a hit [39]: yes

Substance: Cytochrome b-c1 complex subunit 6, mitochondrial, P00127
- listed as a hit [40]: yes

Substance: Cytochrome c oxidase subunit 5A, mitochondrial, P00424
- listed as a hit [41]: yes

Substance: DNA-directed RNA polymerase II subunit RPB3, P16370
- listed as a hit [42]: yes
- listed as a hit [43]: yes

Substance: DNA-directed RNA polymerase II subunit RPB2, P08518
- listed as a hit [43]: yes

Substance: 25S rRNA (cytosine(2870)-C(5))-methyltransferase, P40991
- listed as a hit (FK506-binding protein 4): yes

Substance: H/ACA ribonucleoprotein complex subunit CBF5, P33322
- listed as a hit [44]: yes
